# The whole screen tested about 85,000 compounds, of which about 5,100 (6%) were called active. The entries come from a sample that favours actives as a whole. Values without a mark were called inactive.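 Rule for the calls: active = viability at or below 40%; inactive = viability above 40%.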
# Test: H69AR cell viability reduction – human, 86K library, primary screen (AID 598);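 note: multidrug resistant small cell line overexpressing MRP-1 efflux transporter; 100% = mean luminescence of untreated control wells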
# Conditions: H69AR lung tumor viability, ATP luminescence, 72 h; at 10 µM; stronger effect = lower value
row,Compound,viability
1,COc1ccc(-n2c(SCC(=O)Nc3sc4c(c3C#N)CCCC4)nnc2-c2ccc(O)cc2)cc1,11.8% (active)
2,CCOc1ccc(S(=O)(=O)NCC2CCCO2)cc1 (configuration not stated),97%
3,CCOc1ccc2[nH]c(=O)c(CN(Cc3nnnn3Cc3ccccc3)CC3CCCO3)cc2c1 (configuration not stated),34.3% (active)
4,Cc1ccc(Cc2c(C)nc3nc(SCC(=O)NCCN4CCOCC4)nn3c2C)cc1,93.9%
5,CC(C)(C)c1ccc(NC(=O)NCc2ccco2)cc1,39.5% (active)
6,COc1nc(NC2CCCCC2)nc(N2CCCCCC2)n1,61.9%
7,O=c1c2ccccc2nnn1CSc1nc2sc3c(c2c(=O)n1CC1CCCO1)CCC3 (configuration not stated),54.9%
8,Cc1ccc(-n2c(SCC(=O)Nc3ccc4c(c3)OCO4)nnc2-c2ccccn2)cc1,65.9%
9,COc1cc(CC(=O)NCc2cccs2)cc(OC)c1OC,106%
10,Cc1ccc(-n2c(SCC(=O)NCc3ccc4c(c3)OCO4)nnc2-c2cccnc2)c(C)c1,35.1% (active)
11,CSc1nc2ccc(S(=O)(=O)N3CCc4ccccc43)cc2s1,64.1%
12,Cc1ccc(CCN2CC(C(=O)O)CC2=O)cc1 (configuration not stated),91.7%
13,CCOC(=O)CSc1nc2ccc(C)cc2[nH]1,89.4%
14,O=C(Nc1ccc(F)c(Cl)c1)C1CCN(S(=O)(=O)c2cccnc2)CC1,71.8%
15,Cn1c(=O)c2c(ncn2CC(COCc2ccccc2Cl)OCc2ccccc2Cl)n(C)c1=O (configuration not stated),77.7%
16,CC1=CC(C)(C)Nc2ccc(OC(=O)CN3C(=O)C4CCCCC4C3=O)cc21 (configuration not stated),0.5% (active)
17,CCOC(=O)N1CC=C2C(C#N)=C(N)C(C#N)(C#N)[C@H](c3cccs3)[C@H]2C1,61.6%
18,COC(=O)CSc1nc(C)c2ccc(OC)cc2n1,86.5%
19,CCN(CC(=O)NC1CCS(=O)(=O)C1)c1nc(-c2cccnc2)nc2ccccc12 (configuration not stated),89.7%
20,CCOC(=O)Nc1sc(C(=O)N(C)C)c(C)c1C(=O)OCC,84.2%
21,Fc1ccc2nc(Nc3nc4c(s3)CCCC4)sc2c1,36.1% (active)
22,COc1ccc(C(=O)n2nc(-c3ccc(Cl)cc3)nc2N)cc1OC,83.9%
23,Cn1c(COc2ccc(Cl)cc2)nc2ccccc2c1=O,77.5%
24,CCCCN1C(=O)/C(=C2/C=CC=CN2C)SC1=S,90.2%
25,COc1ccc(C)c(Cn2c(-c3nonc3N)nc3ccccc32)c1,21% (active)

row,Compound,viability
1,Cc1nc(NC(=O)C2CCCCC2)sc1C,91.5%
2,CC(Nc1nc(N2CCCC2)nc2ccccc12)c1ccccc1 (configuration not stated),12.4% (active)
3,COC(=O)c1ccc(CSc2ccc3nnc(-c4ccccc4)n3n2)o1,71.6%
4,COc1ccc(N2CCN(Cc3cc(=O)oc4ccc5ccccc5c34)CC2)cc1,71.9%
5,CCOc1ccc(N(CC(=O)OC)S(=O)(=O)c2c(C)noc2C)cc1,96.6%
6,Cc1ccc2nc(-c3ccc(SCC(=O)Nc4cc(C)on4)nc3)[nH]c2c1,10.7% (active)
7,Cc1cccc(N(CC(=O)N2CCOCC2)S(C)(=O)=O)c1,98%
8,COc1ccc2nc(SCC(=O)Nc3c(C)cc(C)cc3C)[nH]c2c1,71.7%
9,CCOC(=O)c1[nH]c2c(c1C)C(=O)CC(c1ccc(N(C)C)cc1)C2 (configuration not stated),100%
10,Cn1cc(S(=O)(=O)N2CCN(c3ccc(F)cc3)CC2)c(=O)n(C)c1=O,91.4%
11,O=C(COC(=O)c1ccc(Oc2ccccc2)cc1)Nc1nnc(-c2ccccc2)o1,58.7%
12,CCC(C)NC(=O)CCCc1ccccc1 (configuration not stated),86.3%
13,O=C(Cc1c(O)c2ccccc2[nH]c1=O)NCc1ccccc1,101%
14,OC(c1ccccc1)c1nccn1Cc1ccccc1 (configuration not stated),94.2%
15,Cc1nc(NC(=O)CN(C)S(=O)(=O)c2ccc(Cl)cc2)sc1C,61.4%
16,O=C(NCc1cccnc1)Nc1ccccc1F,98.8%
17,COc1ccc(C2C(C(C)=O)=C(O)C(=O)N2c2nccs2)cc1 (configuration not stated),106%
18,CCC(O)CNc1nc(-n2nc(C)cc2C)nc2sc3c(c12)CC(C)(C)OC3 (configuration not stated),44.6%
19,CS(=O)(=O)n1nc(-c2ccccc2)nc1NCc1ccco1,96.7%
20,COc1ccc(-c2cc(C(=O)NCc3ccco3)no2)cc1OC,100%
21,COc1ccc(NC(=O)/C(Cl)=C(/Cl)S(=O)Cc2ccc(C)cc2)cn1 (configuration not stated),0.7% (active)
22,CC(C)c1nc2ccc(C(=O)O)cc2[nH]1,94.4%
23,CCOC(=O)c1sc(=S)n2c1[nH]c(=O)c1ccc(C(=O)OC)cc12,36.7% (active)
24,CCc1ccc(CNC(=O)CCc2nc(-c3cccs3)no2)cc1,98.2%
25,Cc1cccc(NC(=O)CN2CCCN(S(=O)(=O)c3ccc(Br)s3)CC2)c1,35.9% (active)

row,Compound,viability
1,CCCCn1c(SCC(=O)NCCc2ccc(OC)c(OC)c2)nc2c1c(=O)n(C)c(=O)n2C,86.6%
2,O=S(=O)(NN=C1CCCCCCC1)c1ccc(Br)cc1,88.9%
3,CCCNC(=O)N1CCN(C(=O)NCCC)CC1,104%
4,Cc1cc(C)c2nc(N3CCCC3)c(C#N)cc2c1,91.6%
5,CC(C)c1ccc(-c2noc(C3CCCN(S(C)(=O)=O)C3)n2)cc1 (configuration not stated),106%
6,C=C(Cl)COC(=O)C1C2C=CC(C2)C1C(=O)O (configuration not stated),101%
7,Cc1cccc(N(C(=O)c2ccc(CN3CCOCC3)o2)C(C(=O)NC2CCCCC2)c2ccc(F)cc2)c1 (configuration not stated),103%
8,CCC1(CC)Cc2ccccc2-c2nc3ccccc3c(=O)n21,88.7%
9,Cn1c(CCN2CCCCCC2)nc2cc(NC(=O)Nc3ccccc3)ccc21,9.15% (active)
10,CC(O)CN(Cc1ccc(Cl)cc1)CC(C)O (configuration not stated),100%
11,O=C(Cn1cnc2ccccc2c1=O)NCC1COc2ccccc2O1 (configuration not stated),104%
12,COC(=O)c1cc(OC)ccc1-c1ccc(OC)cc1,29.3% (active)
13,Cc1ccc(NC(=O)CSCC(=O)N2CCOCC2)cc1,93.9%
14,COc1cc(C(=O)OC(C)C(=O)NCC2CCCCC2)cc(NC(=O)c2ccco2)c1OC (configuration not stated),13.1% (active)
15,Cc1nnc(SCC(=O)NC(=O)NC2CCCC2)n1N,109%
16,Clc1ccc(-n2nnnc2-c2cnc(-c3ccccn3)nc2-c2cccs2)cc1,18.2% (active)
17,COc1cc2c(cc1OC)C(c1ccc(C)o1)CC(=O)N2 (configuration not stated),85.8%
18,CCCc1nc2ccccc2c(=O)n1NC(=O)c1c(O)c2ccccc2[nH]c1=O,86.6%
19,Cc1ccc(-n2ncc3c2ncn2nc(-c4ccco4)nc32)c(C)c1,78.6%
20,Cc1ccc(C(=O)N2CCCC2)c(F)c1F,87.4%
21,CCc1c(C)sc(NC(=O)c2cccs2)c1C(N)=O,99.7%
22,O=[N+]([O-])c1ccc(Oc2ccc(F)cc2Br)c2ccncc12,17.6% (active)
23,COc1ccccc1NC(=O)CC(NCCN(C)C)C(=O)O (configuration not stated),99.1%
24,CCn1nccc1C(=O)Nc1ccc(Cl)c(Cl)c1,77%
25,Cc1cc(C)c2c(c1)cc(C)c1nnc(SCC(=O)Nc3cc(C)on3)n12,16.8% (active)

row,Compound,viability
1,COCCNC(=O)COc1ccc(C)c(C)c1,86%
2,CCOC(=O)c1ccc(N2C(=O)CC(N(C)Cc3ccccc3)C2=O)cc1 (configuration not stated),93.7%
3,O=C(/C=C/NNC(=O)c1cccc(Br)c1)c1ccccc1,61.5%
4,CC1CCc2sc3nc(N4CCN(CCO)CC4)n4ncnc4c3c2C1 (configuration not stated),33.1% (active)
5,CCCNC(=S)N1CCC(NC(=O)C23CC4CC(CC(C4)C2)C3)CC1,101%
6,CCOC(=O)N1CCC(N(CCOC)C(=O)Nc2ccc(C)c(C)c2)CC1,44.7%
7,CCOc1cccc(NC(=O)Cn2nc(-c3ccc4c(c3)OCCO4)ccc2=O)c1,69.3%
8,COCCCn1c(SCC(=O)Nc2ccccc2)nnc1-c1ccncc1,95.9%
9,CCOC(=O)CSC1=C(C#N)C(c2ccco2)C(C(=O)OCc2ccccc2)=C(C)N1 (configuration not stated),22.2% (active)
10,CCCCN(CC)CCNC(=O)c1[nH]c(C)c(C(C)=O)c1C,101%
11,Cc1cccc(N2C(=O)c3cccnc3C2=O)c1,92.3%
12,CC(=O)c1sc(NC(=O)c2ccc(C)cc2)nc1C,80%
13,Cc1ccc(NC(=O)N2CCC(c3nc4c(nnn4Cc4c(F)cccc4Cl)c(=O)[nH]3)CC2)cc1,67.6%
14,COC(=O)c1cc(Cl)c(NC(=O)c2ccco2)cc1OC,94%
15,COc1ccc(C(=O)n2nc(-c3ccc(C)cc3)nc2N)cc1OC,22% (active)
16,Cc1cccc(C)c1NC(=O)CSc1nnc(-c2ccccc2)n1Cc1ccc2c(c1)OCO2,72.2%
17,Nc1nonc1-c1nc2ccccc2n1Cc1ccc(F)cc1,18.4% (active)
18,CSc1nc(C)cc(SC(C(C)=O)C(=O)Nc2ccccc2)n1 (configuration not stated),100%
19,CCCc1[nH]nc2c1C(c1ccc(OC)c(Cn3nc(C)c(Br)c3C)c1)C(C#N)=C(N)O2 (configuration not stated),87.4%
20,CCOC(=O)C(C)Sc1nc2ccccc2c(=O)n1CC1CCCCC1 (configuration not stated),82.4%
21,CC(OC(=O)CN1C(=O)C2CCCCC2C1=O)C(=O)Nc1ncc(Cl)cc1Cl (configuration not stated),101%
22,CCN1CCN(Cc2c(O)ccc3c(=O)c(-c4ccc(OC)c(OC)c4)c(C(F)(F)F)oc23)CC1,104%

# From PubChem BioAssay AID598 (SRMLSC, 2007)
